Screens as filed in PubChem.
An excerpt weighted towards active compounds, which were near 2.9% of everything screened.
DRD3 agonist – qHTS of D3 Dopamine Receptor Agonist: qHTS | D3R DiscoveRx beta-arrestin cells, luminescence, 90 min | max activation, % | 410,000 tested, 0.58% active | AID 652048, 2013; in the data active = max activation above about 30%
Target sequence (P35462 whole entry, looked up): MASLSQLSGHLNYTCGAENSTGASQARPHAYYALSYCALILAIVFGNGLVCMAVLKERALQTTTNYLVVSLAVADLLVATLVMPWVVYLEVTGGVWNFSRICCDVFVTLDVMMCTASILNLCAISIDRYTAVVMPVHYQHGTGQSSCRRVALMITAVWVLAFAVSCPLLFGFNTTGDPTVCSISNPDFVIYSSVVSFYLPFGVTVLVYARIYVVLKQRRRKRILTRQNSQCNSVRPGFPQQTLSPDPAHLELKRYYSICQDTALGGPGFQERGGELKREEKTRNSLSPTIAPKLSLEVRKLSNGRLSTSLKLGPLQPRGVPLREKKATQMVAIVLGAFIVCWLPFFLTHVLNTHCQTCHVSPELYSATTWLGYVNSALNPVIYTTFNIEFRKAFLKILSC
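Cells at 1500/well, incubated overnight, then treated with pinned compounds (dopamine as control) for 90 min at 37 degrees C. DiscoveRx reagent added for 30 - 60 minutes at room temperature; luminescence read.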
a7 integrin act – qHTS for Activators of Integrin-Mediated Alleviation for Muscular Dystrophy | alpha7betagal myoblasts, beta-gal FDG fluorescence, 48 h | Potency, µM (doses to about 38.3 µM), hits mostly activators | 350,000 tested, 0.064% active; active = well fitted activation curve with a large enough effect; inconclusive = small, poorly fitted or top-dose-only effect; inactive = no such curve, though single readings can be large or run the other way; note: nearly all actives have a fitted effect of over 60% in size
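Alpha7betagal+/- myoblasts (passage 13) were plated 16-24 hr, then exposed to compounds (1:260 dilution of DMSO stock) for 48 hours at 37C. After MPER lysis, β-galactosidase reporter activity was read as FDG fluorescence (ex 480/em 540) after 30 minutes.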
DRD3 antagonist – qHTS of D3 Dopamine Receptor Antagonist: qHTS | D3R cells, DiscoveRx beta-arrestin luminescence, antagonist mode; stronger effect = lower value | max response, negative = inhibition, % | 360,000 tested, 2.5% active; in the data active = max response below about -50%; inconclusive = no clear call, values can overlap the other calls
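Cells expressing the human receptor were seeded at 1500 cells/well, incubated overnight at 37 degrees C in 5% CO2, then exposed to library compounds with dopamine controls for 90 minutes at 37 degrees C before luminescent detection.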
Numbers stand for hits; – = inactive; ? = inconclusive; · = no result shown; [ ] = another dose, or the depositor's remark.

SMILES | DRD3 agonist | a7 integrin act | DRD3 antagonist
O=C(NN=C(c1ccccc1)c1ccccc1)C(CCl)C1CCCCC1 (stereo not given) | – | – | -50.5
CCCN1C2CCCC1CC(NC(=O)c1ccccc1)C2 (stereo not given) | – | – | –
CCO/C(=C/c1sc2ccc(OC)cc2[n+]1CCCS(=O)(=O)[O-])CC | – | – | -73.0
CCCN(CCC)C(=S)NC(=O)c1ccc(Cl)cc1Cl | – | – | -182
Cc1ccc(OCC(O)CN2CCOCC2)c(C)c1 (stereo not given) | – | ? | –
O=C(CCCOc1ccccc1)N1CCc2ccccc2C1 | – | – | –
CN1CCS/C1=C\C=C1/SC(=S)N(CC(=O)O)C1=O | – | – | -68
CC(=O)NNC(=O)CCC(=O)Nc1ccccc1 | – | ? | -80
Cc1ccc(OCCCCN2CCC(C)CC2)c(Br)c1 | – | – | -96
S=c1[nH]nc(-c2ccccc2)n1C1C=CCCC1 (stereo not given) | – | – | -54.9
COc1cc(C(=O)NCC(c2ccco2)S(=O)(=O)c2ccccc2)cc(OC)c1OC (stereo not given) | – | · | ·
CN(C)c1nc2c(N)ncnc2n1[C@H]1O[C@@H](CO)[C@H](O)[C@@H]1O | – | – | –
CC(CN(C)Cc1ccccc1)OC(=O)c1cccs1 (stereo not given) | – | – | -76
Cc1[nH]n(-c2ccccc2)c(=O)c1C(C[N+](=O)[O-])c1ccc(F)cc1 (stereo not given) | – | – | –
COc1ccc(OC)c(NC(=O)CCN2CCN(c3ccccc3OC)CC2)c1 | – | – | -84
O=C(NCC(c1ccco1)N1CCN(c2ccccc2F)CC1)C(=O)NC1CC1 (stereo not given) | – | – | –
CN(CC(=O)NC1CCN(Cc2ccccc2)CC1)S(=O)(=O)c1ccc2c(c1)c(=O)n(C)c(=O)n2C | – | – | –
Cc1ccc(CNC(=O)CCCCCn2c(=O)c3sccc3n(CC(=O)C(C)(C)C)c2=O)cc1 | – | · | ·
COCc1c(C(=O)N/N=C(/C)c2ccc(OCc3ccccc3)cc2)nnn1-c1nonc1N | – | 10µM | –
N/C(=N\OC(=O)/C=C/c1ccc(Br)cc1)c1ccccn1 | – | – | –
CCOC(=O)Cc1nnc(NC(=O)COc2ccc(C)cc2)s1 | – | – | –
Cc1ccc(NS(=O)(=O)c2csc(C(N)=O)c2)cc1C | – | – | –
Cc1ccc(C(=O)c2c3ccc(N)cc3nn2CCC(N)=O)cc1 | – | – | -73
OCCNCCOc1ccccc1F | – | – | –
FC(F)(F)c1cccc(N2CCN(c3nc4ccccc4n4cnnc34)CC2)c1 | – | · | ·
SMILES | DRD3 agonist | a7 integrin act | DRD3 antagonist
Cc1ccccc1NC(=O)c1ccc(S(=O)(=O)N2CCCC2)cc1 | – | – | –
N#CCC(=O)Nc1ccc(C(=O)OCC(=O)NC2CCCCCC2)cc1 | – | – | –
COc1ccc2c(c1)CC(C(=O)Nc1cccc(C)c1C)CO2 (stereo not given) | – | · | ·
CCc1[nH]nc2c1C(c1ccc(Br)s1)C(C#N)=C(N)O2 (stereo not given) | – | – | -56
O=C(Cc1ccccc1)Nc1ccc(Br)c(Cl)c1 | – | ? | –
CC1(C)OC(=O)C=C[C@]2(C)[C@H]3CC[C@@]4(C)[C@H](c5ccoc5)OC(=O)[C@H]5O[C@]54[C@]3(C)C(=O)C[C@@H]12 | – | – | –
CCOc1ccccc1NC(=O)c1ccc(-n2cncn2)nc1 | – | ? | –
C/C(=N\NC(=O)c1cccc2ccccc12)c1ccccn1 | – | – | -92.9
COc1ccc(C(CNC(=O)c2cc(S(=O)(=O)N3CCCCC3)ccc2C)N2CCCC2)cc1 (stereo not given) | – | – | ?
O=C(O)C(Cc1ccc(Cl)cc1)NS(=O)(=O)c1ccc(Cl)cc1 (stereo not given) | – | – | –
CC1CCCN(CCOCCOc2ccc(Cl)cc2Br)C1 (stereo not given) | – | – | -100
CNC(=O)CSc1nnc(-c2ccccc2)n1C | – | – | –
Cc1ccc(CNC(=O)c2cc(-c3ccccc3)n(Cc3cc(C)no3)n2)cc1 | – | – | –
O=C(CC(=O)Nc1ccccc1[N+](=O)[O-])Nc1ccccc1[N+](=O)[O-] | – | – | -64
C=CCn1c(SCC(=O)Nc2ccccc2C)nc2sc(C)c(C)c2c1=O | – | – | –
Cc1cc(C(=O)CCl)c(C)n1CCc1ccc(Cl)cc1 | – | – | -68.8
Cc1nnc(SCC(=O)NC(=O)Nc2ccc3c(c2)OCCO3)s1 | – | – | -70
NC(=O)NC(Cc1ccccc1)C(=O)N1CCN(S(=O)(=O)c2ccc(Cl)cc2)CC1 (stereo not given) | – | – | -68
Cn1c(-c2ccc(F)c(F)c2)cc2onc(-c3ccccc3)c2c1=O | 35.3 | – | –
COc1ccc(-c2nnc(NC(=O)C(C)C)o2)cc1 | – | – | –
CC(=O)c1ccc(NC2CC(O)C(O)CO2)cc1 (stereo not given) | – | – | –
Fc1cccc(-n2c(-c3ccco3)nc3nc4ccccc4nc32)c1 | – | – | –
O=C(Nc1ccc(N2CCOCC2)cc1)c1ccc(Cl)cc1N1CCCC1=O | – | – | –
COc1ccc(OCC(O)CN2CCN(c3ccc(OC)cc3)CC2)cc1 (stereo not given) | – | – | ?
CCN(CC)S(=O)(=O)c1cccc(S(=O)(=O)N2CCCCC2)c1 | – | – | –
SMILES | DRD3 agonist | a7 integrin act | DRD3 antagonist
COc1ccccc1C(=O)NCCCNC(=O)c1cccnc1 | – | – | –
Cc1ccc2c(c1)N(Cc1cccc(C#N)c1)C=NS2(=O)=O | – | – | –
COCCN(C(=O)c1cc(-c2ccco2)nc2ccccc12)c1c(N)n(Cc2ccccc2)c(=O)[nH]c1=O | – | – | –
COc1ccc(Oc2ccc3c(C(F)(F)F)cc(C(F)(F)F)nc3n2)cc1 | – | – | –
CS(=O)(=O)NNC(=O)c1csc(Cc2c(Cl)sc3ccc(Cl)cc23)n1 | – | – | –
c1coc(-c2nc(-c3ccco3)c(-c3ccco3)nc2-c2ccco2)c1 | – | – | –
Clc1ccccc1OCCN1CCCCC1 | – | – | -80
COc1ccc(NCc2nc3ccccc3n2CCOc2ccccc2)cc1 | – | – | –
O=C(CCOc1ccccc1)Nc1ccnn1C1CCN(Cc2ccc(O)cc2)CC1 | – | ? | –
O=C(NCCCN1CCN(Cc2ccccc2)CC1)C1CCN(S(=O)(=O)N2CCC3(CC2)OCCO3)CC1 | – | – | –
Cc1ccc(S(=O)(=O)Nc2cc(C(=O)NCCN3CCCC3)ccc2N2CCCCC2)cc1 | – | – | -51
O=C(O)c1cc(O)c2c(c1)[C@@H]([C@H]1c3cc(C(=O)O)cc(O)c3C(=O)c3c(O[C@@H]4O[C@H](CO)[C@@H](O)[C@H](O)[C@H]4O)cccc31)c1cccc(O[C@@H]3O[C@H](CO)[C@@H](O)[C@H](O)[C@H]3O)c1C2=O | – | – | -50
Cc1cccc(C(C)C)c1NC(=O)C1CCN(S(=O)(=O)c2ccccc2)CC1 | – | – | –
Cc1noc(C)c1CSCC(=O)Oc1ccc(N(C)S(=O)(=O)c2ccccc2)cc1 | – | – | –
CCCCSc1nnc2c(n1)OC(C)N(C(C)=O)c1ccccc1-2 (stereo not given) | – | · | ·
COc1cc2sc3cc(NCc4ccc5c(c4)OCO5)ccc3c(=O)c2cc1OC | 41 | – | –
